Potency and activity data for 26 molecules are collected here from PubChem BioAssay (NCATS).

Several values for one entry are separate records, joined by “and”; a condition that tells them apart may be missing. Equal entries are not always repeated. Records with an inconclusive call do not appear. Activity calls are given as the source filed them. Unless noted, calls follow the shape of the dose curve; as a rule, active = well fitted curve in the direction sought with a large enough effect; inconclusive = small, poorly fitted or top-dose-only effect, or another doubt; inactive = no such curve, though single readings can be large; an effect the other way counts as inactive or inconclusive.

In experiment [1] the target is Cytochrome P450 2D6 (Homo sapiens) (UniProt P10635). Kind of experiment: Cytochrome P450 family 2 subfamily D member 6 (CYP2D6) small molecule antagonists: luciferase biochemical (cell-free) qHTS assay (AID 1645840; active = well fitted curve in the direction sought with a large enough effect in the repeat runs; an effect the other way counts as inactive or inconclusive; also: nearly all actives have a fitted effect of over 55% in size; also: potency is read from the fitted curve at half-maximal effect). The method in brief: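 P450-Glo CYP2D6 system: proluciferin substrate converted by enzyme to luciferin, read by luminescence proportional to activity. Enzyme-substrate mix with compound 10 min at room temperature, then NADPH regeneration 1 h before detection reagent.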
In general terms: qHTS replaces the single test concentration by a dilution series.

Experiment [2] deals with Cytochrome P450 2C9 (Homo sapiens) (UniProt P11712). Kind of experiment: Cytochrome P450 family 2 subfamily C member 9 (CYP2C9) small molecule antagonists: luciferase biochemical (cell-free) qHTS assay (AID 1645842; active = well fitted curve in the direction sought with a large enough effect in the repeat runs; an effect the other way counts as inactive or inconclusive; also: nearly all actives have a fitted effect of over 55% in size; also: potency is read from the fitted curve at half-maximal effect). The method in brief:
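P450-Glo CYP2C9 system: proluciferin substrate with enzyme in mix containing 0.4% BSA, 10 min at room temperature, then NADPH regeneration solution added and incubated 1 h at 37C. Detection reagent stopped reaction; luminescence read after 20 min as RLU.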

A short description of experiment [3]: Primary qHTS for inhibitors of nuclear receptor binding SET domain protein 2 (NSD2) in an isogenic RCH-ACV NSD2 p.E1099K mutant (9B) (AID 1645876). Also: nearly all actives have a fitted effect of over 70% in size. Also: potency is read from the fitted curve at half-maximal effect.
Experiment [4] in a line: Primary qHTS for inhibitors of nuclear receptor binding SET domain protein 2 (NSD2) in an RCH-ACV wild type WT cells (2C) (AID 1645877). Also: nearly all actives have a fitted effect of over 70% in size. Also: potency is read from the fitted curve at half-maximal effect.
Experiment [5] has as its target Catechol O-methyltransferase (Homo sapiens) (UniProt P21964). In words: Confirmatory Screen for Target Class Profiling of Small Molecule Inhibitors of Methyltransferases (AID 1745852). Conditions: MTase-Glo luminescence, SAH detection, recombinant enzyme; measured here: COMT max response; stronger effect = lower value.
Experiment [6] concerns the target N-terminal Xaa-Pro-Lys N-methyltransferase 1 (Homo sapiens) (UniProt Q9BV86). In words: Confirmatory qHTS for Inhibitors of N-terminal methyltransferase 1 (NTMT1): MTaseGlo Assay (AID 1645874).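 Also: luminescence from SAH made as NTMT1 methylates SPKRIA peptide using SAM; series mostly up to about 100 µM; 0% = DMSO control and -100% = no-enzyme control; nearly all actives have a fitted effect of over 65% in size.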 The method in brief: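 Enzyme mix (125 nM NTMT1, 100 uM SAM) + compound, 15 min RT; + 1 uM SPKRIA, 30 min RT, dark; MTase-Glo reagent 30 min, detection solution 30 min; luminescence. % inhibition vs no-enzyme/DMSO controls, 4-parameter Hill fit.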

Chain of Catechol O-methyltransferase (Homo sapiens) (P21964 whole entry, looked up): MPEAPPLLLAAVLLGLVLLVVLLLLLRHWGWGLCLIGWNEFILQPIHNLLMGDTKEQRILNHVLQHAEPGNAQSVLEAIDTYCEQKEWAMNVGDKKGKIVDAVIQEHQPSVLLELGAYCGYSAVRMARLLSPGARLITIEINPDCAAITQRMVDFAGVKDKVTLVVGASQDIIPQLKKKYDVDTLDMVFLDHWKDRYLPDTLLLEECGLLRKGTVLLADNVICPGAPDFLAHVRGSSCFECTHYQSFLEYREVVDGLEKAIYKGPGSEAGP
Chain of Cytochrome P450 2C9 (Homo sapiens) (P11712 whole entry, looked up): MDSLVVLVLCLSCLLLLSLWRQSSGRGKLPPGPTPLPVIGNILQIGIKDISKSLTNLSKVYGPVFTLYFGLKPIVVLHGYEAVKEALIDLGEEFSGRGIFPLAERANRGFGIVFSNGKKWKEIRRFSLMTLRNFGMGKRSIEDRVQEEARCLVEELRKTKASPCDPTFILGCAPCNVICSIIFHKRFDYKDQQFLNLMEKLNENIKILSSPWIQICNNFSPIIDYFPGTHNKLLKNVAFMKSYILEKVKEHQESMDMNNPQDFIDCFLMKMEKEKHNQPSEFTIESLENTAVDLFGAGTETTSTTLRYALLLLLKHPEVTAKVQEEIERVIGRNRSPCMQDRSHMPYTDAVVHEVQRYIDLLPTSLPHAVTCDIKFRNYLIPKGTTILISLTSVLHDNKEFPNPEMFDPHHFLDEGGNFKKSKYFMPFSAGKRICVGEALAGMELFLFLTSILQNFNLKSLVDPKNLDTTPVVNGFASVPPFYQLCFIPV
Chain of Cytochrome P450 2D6 (Homo sapiens) (P10635 whole entry, looked up): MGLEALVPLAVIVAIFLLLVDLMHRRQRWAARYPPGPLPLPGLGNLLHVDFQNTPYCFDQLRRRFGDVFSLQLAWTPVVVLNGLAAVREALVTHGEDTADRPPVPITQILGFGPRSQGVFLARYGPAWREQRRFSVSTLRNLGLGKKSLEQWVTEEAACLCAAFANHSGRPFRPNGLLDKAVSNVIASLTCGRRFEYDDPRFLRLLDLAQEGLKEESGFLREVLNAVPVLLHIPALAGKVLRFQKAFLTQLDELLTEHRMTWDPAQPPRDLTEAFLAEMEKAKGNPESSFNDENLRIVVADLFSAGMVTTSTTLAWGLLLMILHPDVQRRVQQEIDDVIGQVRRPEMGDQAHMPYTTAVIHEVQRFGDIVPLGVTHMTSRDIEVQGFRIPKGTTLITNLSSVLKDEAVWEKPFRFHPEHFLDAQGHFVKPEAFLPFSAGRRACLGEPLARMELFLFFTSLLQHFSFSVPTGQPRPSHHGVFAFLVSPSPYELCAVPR
Chain of N-terminal Xaa-Pro-Lys N-methyltransferase 1 (Homo sapiens) (Q9BV86 whole entry, looked up): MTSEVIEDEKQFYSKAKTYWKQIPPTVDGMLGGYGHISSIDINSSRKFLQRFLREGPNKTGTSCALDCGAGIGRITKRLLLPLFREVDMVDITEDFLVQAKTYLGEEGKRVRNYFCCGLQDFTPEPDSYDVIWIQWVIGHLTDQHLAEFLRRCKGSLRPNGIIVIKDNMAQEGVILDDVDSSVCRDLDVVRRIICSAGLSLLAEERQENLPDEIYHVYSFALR

For `COc1ccc2[nH]c3c(-c4cccc5ccccc45)nccc3c2c1`, the Potency in experiment [1] is 0.0151 µM (active); in experiment [2], 1.51 µM (active); in experiment [3] it was 0.916 µM (active); in experiment [4], 0.578 µM (active).
Turning to `O=C(/C=C/c1cccc(S(=O)(=O)Nc2ccccc2)c1)NO`, the Potency in experiment [1] was 21.3 µM (active); in experiment [2], 10.7 µM (active); in experiment [3], 356 nM (active) and 296 nM (active); in experiment [4], 252 nM (active) and 332 nM (active).
For `CC(=O)N1CCN(C(=O)Cc2ccc(Nc3ncc(F)c(Nc4ccc(C(=O)Nc5ccccc5Cl)cc4)n3)cc2)CC1`, the Potency result in experiment [1] is “inactive”. The figures for the Potency in experiment [2], in experiment [3] and in experiment [4] were 0.477 µM (active), 1.63 µM (active) and 2.05 µM (active), respectively.
In the same order, the values of `CCc1cnn2c(NCc3ccc[n+]([O-])c3)cc(N3CCCCC3CCO)nc12` (configuration not stated) are “inactive”, 15.1 µM (active), 0.0092 µM (active) and 0.0092 µM (active).
As for `Cn1cc(-c2ccc3nnc(Sc4ccc5nn(C)cc5c4)n3n2)cn1`, the Potency entry in experiment [1], in experiment [3] and in experiment [4] was “inactive” throughout. Also, the Potency in experiment [2] was 4.77 µM (active).
For the molecule `COc1c(Nc2ncc(Cl)c(N[C@H]3[C@@H](C(N)=O)[C@@H]4C=C[C@H]3C4)n2)ccc2c1CC[C@@H](N1CCOCC1)CC2`, the Potency is 19 µM (active) in experiment [1], 6.01 µM (active) in experiment [2], 3.25 µM (active) in experiment [3] and 3.25 µM (active) in experiment [4].
Turning to `COc1ccc([C@H]2CNC(=O)C2)cc1OC1CCCC1`, the Potency result in experiment [1], in experiment [2], in experiment [3] and in experiment [4] was “inactive” throughout.
For `Cc1oc2ccccc2c1CNC(=O)NCc1cccs1`, the Potency in experiment [1] was 1.9 µM (active). The Potency result in experiment [2], in experiment [3] and in experiment [4] was “inactive” in each case.
`CN(CCc1ccc(Nc2ncc(-c3cccnc3)s2)cc1)Cc1ccccc1`: the Potency is 1.2 µM (active) in experiment [1], 12 µM (active) in experiment [2], 8.17 µM (active) in experiment [3] and 9.16 µM (active) in experiment [4]. In experiment [5], the activity was -0.695%.
`CCN(CC)CCN(Cc1ccc(-c2ccc(C(F)(F)F)cc2)cc1)C(=O)Cn1c(SCc2ccc(F)cc2)nc(=O)c2c1CCC2`: the Potency in experiment [1] was 9.52 µM (active); in experiment [2] it was 23.9 µM (active); in experiment [3] it was 2.9 µM (active); in experiment [4], 3.65 µM (active). Besides, the activity in experiment [5] is -2.67%.
On to `CN(C)CCn1cc(S(=O)(=O)c2cccc(F)c2)c2cccnc21`, for which the Potency in experiment [1] was 21.3 µM (active). In addition, the Potency entry in experiment [2] and in experiment [4] was “inactive” each time.
Regarding `CC(C)(C(=O)NCC(F)(F)C(F)(F)F)C(=O)NC1C(=O)Nc2ccccc2-c2ccccc21` (configuration not stated), the Potency is 10.7 µM (active) in experiment [1], 9.52 µM (active) in experiment [2] and 14.5 µM (active) in experiment [4].
In the same order, the values of `CC(Cc1cc2c(c(C(N)=O)c1)N(CCCO)CC2)NCCOc1ccccc1OCC(F)(F)F` (configuration not stated) are 7.56 µM (active), “inactive” and “inactive”.
As for `O=C(c1ccccc1)c1ccc2nc(NC(=O)c3csc(C4CCN(c5ncnc6ccsc56)CC4)n3)[nH]c2c1`, the Potency entry in experiment [1] was “inactive”. Further, the values for the Potency in experiment [2], in experiment [3] and in experiment [4] were 9.52 µM (active), 3.25 µM (active) and 4.59 µM (active), respectively. Also, the activity in experiment [5] was -7.12%.
The like results for `CNC(=O)c1ccccc1Nc1nc(Nc2ccc(N3CCNCC3)cc2)ncc1Cl` were, in that order, “inactive”, 6.01 µM (active), 0.103 µM (active), “inactive” and -21.5%.
Turning to `CN1CCN(C2CCC(n3cc(-c4ccc(Oc5ccccc5)cc4)c4c(N)ncnc43)CC2)CC1` (configuration not stated), the Potency in experiment [1] was 12 µM (active); in experiment [3], 20.5 nM (active) and 74.2 nM (active); in experiment [4] it was 72.8 nM (active) and 74.2 nM (active). Also, the Potency entry in experiment [2] was “inactive”. Further, the activity in experiment [5] is -15.7%.
In the case of `CCOC(=O)Nc1cc(-c2ccc(C)c(NS(C)(=O)=O)c2)nn2c(C)nnc12`, in experiment [1], the Potency entry is “inactive”. Further, the Potency was 0.728 µM (active) in experiment [3] and 0.515 µM (active) in experiment [4].
In the same order, the values of `CC(C)C(CO)Nc1nc(Nc2cc(N)cc(Cl)c2)c2ncn(C(C)C)c2n1` (configuration not stated) are 23.9 µM (active), 6.49 µM (active) and 6.49 µM (active).
The like results for `O=C(O)CC1CCC(c2ccc(-c3ccc4nc(C(=O)NCc5ccc(OC(F)(F)F)cc5)cn4c3)cc2)CC1` (configuration not stated) were, in that order, “inactive”, “inactive” and “inactive”.
The like results for `CC(=O)NC1=NN(C(C)=O)C(C)(c2ccccc2)S1` (configuration not stated) were, in that order, “inactive”, 4.59 µM (active) and 4.09 µM (active).
Turning to `CCN1CCN(Cc2ccc(NC(=O)c3ccc(C)c(NC(=O)c4cncc(-c5cccs5)c4)c3)cc2C(F)(F)F)CC1`, the Potency in experiment [1] is 3.38 µM (active); in experiment [3], 45.9 nM (active) and 166 nM (active); in experiment [4], 51.5 nM (active) and 186 nM (active).
Turning to `Cn1ncnc1COc1nn2c(-c3cc(F)ccc3F)nnc2cc1C(C)(C)C`, in experiment [1], the Potency entry was “inactive”. Moreover, the Potency in experiment [2] was 9.52 µM (active); in experiment [4], 1.03 µM (active).
For the molecule `Cc1cc(OCc2nc(-c3ccccc3Cl)cs2)ccc1OCC(=O)O`, the Potency result in experiment [1], in experiment [3] and in experiment [4] was “inactive” each time.
Take `CC(C)(C)OC(=O)N1CCC(OCc2nc(-c3ccncc3)no2)CC1`: the Potency entry in experiment [1], in experiment [3] and in experiment [4] was “inactive” throughout.
As to `CCn1c(=O)c(-c2ccn[nH]2)cc2c(C)nc(N)nc21`, the Potency entry in experiment [1] and in experiment [6] was “inactive” throughout. Moreover, the Potency in experiment [3] was 0.934 µM (active); in experiment [4], 1.18 µM (active).
`COc1ccc(N2CCOCC2)c2sc(NC(=O)N3CCC(C)(O)CC3)nc12`: the Potency in experiment [1] is 16.9 µM (active). In addition, the Potency result in experiment [3] and in experiment [4] was “inactive” each time.
